{"source": "the supplement of paper PMC9023506", "note": "Structures can show the parent of a compound that is named as a salt."}
{"tested_on": "Danio rerio larvae (5 dpf)", "experiment": "habituation to 1-s acoustic pulses, difference vs DMSO (percentage points (treated minus DMSO)); higher = more of the behaviour than the DMSO vehicle control", "conditions": "10 µM; exposure time: 3 h pre-incubation + 3 h imaging", "description": "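5-dpf wild-type zebrafish larvae were imaged in 96-well plates. They were treated with 190 Tocris FDA-approved drugs at 10 µM (1 µl/ml DMSO) for 3 h before and 3 h during imaging at 28.5 °C, 48 larvae per drug. Automated image analysis gave % time moving and optomotor responses. Values are drug group mean minus DMSO vehicle mean (n=844), in percentage points, for 10 behaviours.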"}
{"smiles": "Cn1nnc2c(C(N)=O)ncn2c1=O", "note": "[Temozolomide]", "habituation to 1-s acoustic pulses": 4.01}
{"smiles": "CN(C)CCc1c[nH]c2ccc(C[C@H]3COC(=O)N3)cc12", "note": "[Zolmitriptan]", "habituation to 1-s acoustic pulses": -1.85}
{"smiles": "CC(C)c1ccc2oc3nc(N)c(C(=O)O)cc3c(=O)c2c1", "note": "[Amlexanox]", "habituation to 1-s acoustic pulses": -1.39}
{"smiles": "CN(C)CC/C=C1/c2ccccc2COc2ccc(CC(=O)O)cc21", "note": "[Olopatadine hydrochloride]", "habituation to 1-s acoustic pulses": 0.997}
{"smiles": "CO[C@H]1/C=C/O[C@@]2(C)Oc3c(C)c(O)c4c(O)c(c5c(nc6cc(C)ccn65)c4c3C2=O)NC(=O)/C(C)=C\\C=C\\[C@H](C)[C@H](O)[C@@H](C)[C@@H](O)[C@@H](C)[C@H](OC(C)=O)[C@@H]1C", "note": "[Rifaximin]", "habituation to 1-s acoustic pulses": -3.04}
{"smiles": "COc1c(C)c2c(c(O)c1C/C=C(\\C)CCC(=O)OCCN1CCOCC1)C(=O)OC2", "note": "[Mycophenolate mofetil]", "habituation to 1-s acoustic pulses": 0.172}
{"smiles": "COc1cc2ncnc(Nc3ccc(F)c(Cl)c3)c2cc1OCCCN1CCOCC1", "note": "[Iressa]", "habituation to 1-s acoustic pulses": 0.91}
{"smiles": "CCOC(=O)[C@H](CCc1ccccc1)N[C@@H](C)C(=O)N1[C@H](C(=O)O)C[C@@H]2CCC[C@@H]21", "note": "[Ramipril]", "habituation to 1-s acoustic pulses": -1.94}
{"smiles": "CN(C)CCC[C@@]1(c2ccc(F)cc2)OCc2cc(C#N)ccc21", "note": "[Escitalopram oxalate]", "habituation to 1-s acoustic pulses": -4.74}
{"smiles": "CC(=O)Oc1cc2c(s1)CCN(C(C(=O)C1CC1)c1ccccc1F)C2", "note": "(stereo not given) [Prasugrel]", "habituation to 1-s acoustic pulses": 2.1}
{"smiles": "CNS(=O)(=O)Cc1ccc2[nH]cc(CCN(C)C)c2c1", "note": "[Sumatriptan succinate]", "habituation to 1-s acoustic pulses": -0.62}
{"smiles": "O=c1[nH]c(=O)n([C@H]2C[C@H](O)[C@@H](CO)O2)cc1C(F)(F)F", "note": "[Trifluorothymidine]", "habituation to 1-s acoustic pulses": 4.64}
{"smiles": "CC(=O)O[C@H]1C(=O)[C@@]2(C)[C@H]([C@H](OC(=O)c3ccccc3)[C@]3(O)C[C@H](OC(=O)[C@H](O)[C@@H](NC(=O)c4ccccc4)c4ccccc4)C(C)=C1C3(C)C)[C@]1(OC(C)=O)CO[C@@H]1C[C@@H]2O", "note": "[Taxol]", "habituation to 1-s acoustic pulses": -2.74}
{"smiles": "CN[C@H]1CC[C@@H](c2ccc(Cl)c(Cl)c2)c2ccccc21", "note": "[Sertraline hydrochloride]", "habituation to 1-s acoustic pulses": -2.9}
{"smiles": "Cc1cccc(C)c1OCC(C)N", "note": "(stereo not given) [Mexiletine hydrochloride]", "habituation to 1-s acoustic pulses": 5.97}
{"smiles": "COc1cc(N)c(Cl)cc1C(=O)NC1CCN(CCCOc2ccc(F)cc2)CC1OC", "note": "(stereo not given) [Cisapride]", "habituation to 1-s acoustic pulses": 6.52}
{"smiles": "O=C(Nc1c(Cl)cncc1Cl)c1ccc(OC(F)F)c(OCC2CC2)c1", "note": "[Roflumilast]", "habituation to 1-s acoustic pulses": -1.13}
{"smiles": "NS(=O)(=O)Cc1noc2ccccc12", "note": "[Zonisamide]", "habituation to 1-s acoustic pulses": -0.0674}
{"smiles": "CCc1nc(N)nc(N)c1-c1ccc(Cl)cc1", "note": "[Pyrimethamine]", "habituation to 1-s acoustic pulses": 5.04}
{"smiles": "CCOC(=O)[C@H](CCc1ccccc1)N[C@H]1CCc2ccccc2N(CC(=O)O)C1=O", "note": "[Benazepril hydrochloride]", "habituation to 1-s acoustic pulses": 3.08}
{"smiles": "COc1ccccc1OCC(O)CN1CCN(CC(=O)Nc2c(C)cccc2C)CC1", "note": "(stereo not given) [Ranolazine dihydrochloride]", "habituation to 1-s acoustic pulses": -4.45}
{"smiles": "Nc1cc(N2CCCCC2)nc(N)[n+]1[O-]", "note": "[Minoxidil]", "habituation to 1-s acoustic pulses": 5.2}
{"smiles": "CCOc1cc(CC(=O)N[C@@H](CC(C)C)c2ccccc2N2CCCCC2)ccc1C(=O)O", "note": "[Repaglinide]", "habituation to 1-s acoustic pulses": -8.43}
{"smiles": "COc1cc([C@@H]2c3cc4c(cc3[C@@H](O[C@@H]3O[C@@H]5CO[C@@H](C)O[C@H]5[C@H](O)[C@H]3O)[C@H]3COC(=O)[C@H]23)OCO4)cc(OC)c1O", "note": "[Etoposide]", "habituation to 1-s acoustic pulses": 0.485}
{"smiles": "CC(=O)NC[C@H]1CN(c2ccc(N3CCOCC3)c(F)c2)C(=O)O1", "note": "[Linezolid]", "habituation to 1-s acoustic pulses": -2.78}
{"smiles": "COc1cc2nc(N3CCN(C(=O)C4COc5ccccc5O4)CC3)nc(N)c2cc1OC", "note": "(stereo not given) [Doxazosin mesylate]", "habituation to 1-s acoustic pulses": -2.28}
{"smiles": "Cc1ccccc1C(=O)Nc1ccc(C(=O)N2CCCC(O)c3cc(Cl)ccc32)c(C)c1", "note": "(stereo not given) [Tolvaptan]", "habituation to 1-s acoustic pulses": 1.17}
{"smiles": "CN/C(=N\\CCSCc1nc[nH]c1C)NC#N", "note": "[Cimetidine]", "habituation to 1-s acoustic pulses": 5.48}
{"smiles": "CC(=O)Nc1ccc(O)cc1", "note": "[Acetaminophen]", "habituation to 1-s acoustic pulses": -1.9}
{"smiles": "COc1cccc2c1C(=O)c1c(O)c3c(c(O)c1C2=O)C[C@@](O)(C(=O)CO)C[C@@H]3O[C@H]1C[C@H](N)[C@H](O)[C@H](C)O1", "note": "[Doxorubicin hydrochloride]", "habituation to 1-s acoustic pulses": 3.26}
{"smiles": "O=c1n(CCCN2CCN(c3cccc(Cl)c3)CC2)nc2ccccn12", "note": "[Trazodone hydrochloride]", "habituation to 1-s acoustic pulses": -10.7}
{"smiles": "CC[C@H]1OC(=O)[C@H](C)[C@@H](O[C@H]2C[C@@](C)(OC)[C@@H](O)[C@H](C)O2)[C@H](C)[C@@H](O[C@@H]2O[C@H](C)C[C@H](N(C)C)[C@H]2O)[C@](C)(O)C[C@@H](C)CN(C)[C@H](C)[C@@H](O)[C@]1(C)O", "note": "[Azithromycin]", "habituation to 1-s acoustic pulses": 4.52}
{"smiles": "CCOc1nc2cccc(C(=O)O)c2n1Cc1ccc(-c2ccccc2-c2nnn[nH]2)cc1", "note": "[Candesartan]", "habituation to 1-s acoustic pulses": 4.86}
{"smiles": "CCCC1O[C@@H]2C[C@H]3[C@@H]4CCC5=CC(=O)C=C[C@]5(C)[C@H]4[C@@H](O)C[C@]3(C)[C@]2(C(=O)CO)O1", "note": "(stereo not given in full) [Budesonide]", "habituation to 1-s acoustic pulses": -1.73}
{"smiles": "Cn1cnc([N+](=O)[O-])c1Sc1ncnc2[nH]cnc12", "note": "[Azathioprine]", "habituation to 1-s acoustic pulses": -2.96}
{"smiles": "CN(CCOc1ccc(CC2SC(=O)NC2=O)cc1)c1ccccn1", "note": "(stereo not given) [Rosiglitazone]", "habituation to 1-s acoustic pulses": 0.476}
{"smiles": "CC(C)C(=O)OCC(=O)[C@@]12O[C@H](C3CCCCC3)O[C@@H]1C[C@H]1[C@@H]3CCC4=CC(=O)C=C[C@]4(C)[C@H]3[C@@H](O)C[C@@]12C", "note": "[Ciclesonide]", "habituation to 1-s acoustic pulses": -1.43}
{"smiles": "COc1cc2nccc(Oc3ccc(NC(=O)C4(C(=O)Nc5ccc(F)cc5)CC4)cc3)c2cc1OC", "habituation to 1-s acoustic pulses": -4.53}
{"smiles": "CNC(=O)c1ccccc1Sc1ccc2c(/C=C/c3ccccn3)n[nH]c2c1", "note": "[Axitinib]", "habituation to 1-s acoustic pulses": -2.02}
{"smiles": "CC(C)(C#N)c1cc(Cn2cncn2)cc(C(C)(C)C#N)c1", "note": "[Anastrozole]", "habituation to 1-s acoustic pulses": 6.34}
